A selection: hits, their analogues and other compounds. The true share with any hit is near 32%.
CYP2C9 activ = activators of human CYP2C9; AID 1024; activation factor at 5 µM; 96,000 compounds, 1.4% hits; recombinant CYP2C9, luciferin-H conversion, luminescence; hits give high values; factor 1 = untreated enzyme, 0 = blocked;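 active = activation factor of 2 or more for CYP2C9 at a 5 µM dose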;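 also: 0 = sulfaphenazole-blocked wells and 1 = vehicle-only wells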
Target sequence (P11712 whole entry, looked up): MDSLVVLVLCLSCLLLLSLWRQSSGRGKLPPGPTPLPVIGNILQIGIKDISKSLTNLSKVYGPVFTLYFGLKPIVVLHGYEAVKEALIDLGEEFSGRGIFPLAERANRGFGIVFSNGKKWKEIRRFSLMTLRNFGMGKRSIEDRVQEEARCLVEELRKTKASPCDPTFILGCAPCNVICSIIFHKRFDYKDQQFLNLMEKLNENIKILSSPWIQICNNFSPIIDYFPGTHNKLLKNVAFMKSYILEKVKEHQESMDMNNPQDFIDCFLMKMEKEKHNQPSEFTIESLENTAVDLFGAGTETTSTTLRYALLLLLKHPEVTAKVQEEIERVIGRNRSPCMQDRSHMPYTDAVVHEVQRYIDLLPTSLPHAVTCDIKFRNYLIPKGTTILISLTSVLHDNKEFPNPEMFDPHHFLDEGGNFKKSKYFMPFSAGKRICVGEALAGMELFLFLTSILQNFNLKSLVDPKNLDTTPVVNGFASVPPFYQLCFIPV
PostGolgi ctrl = growth of the yeast control strain, post-Golgi counter-screen. efflux-deficient yeast background strain, growth absorbance A615, 16 h. inhibition, % at 10 µM. 98,000 compounds, 5% hits
CYP2C19 activ = cytochrome P450 2C19 (human) activation; recombinant CYP2C19, luciferin-H EGE luminescence; hits give high values; 0 = fully inhibited enzyme, 1 = untreated enzyme; activation factor at 5 µM; AID 1025; P33261; 96,000 tested, under 10 active;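 active = activation factor of at least 2 at 5 µM in the primary screen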;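 also: 0 = wells with 2.5 mM tranylcypromine and 1 = vehicle-only wells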
CYP2C9 inh = inhibitors of human CYP2C9. P11712. inhibition, % at 5 µM. CYP2C9 Supersomes, luciferin-H conversion, luminescence. 96,000 compounds, 20% hits;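 active = blocking of liver enzyme CYP2C9 beyond about 50% at 5 µM, limit read from the data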
CYP2C19 inh = human CYP2C19 inhibition; P33261; CYP2C19 Supersomes, luciferin-H EGE luminescence, 30 min; inhibition, % at 5 µM; 96,000 compounds, 21% hits; AID 778;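 active = CYP2C19 inhibition above a set limit at 5 µM in the primary screen, cut at about 50% in these data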;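 also: plate controls were negative control wells for no effect and 2.5 mM tranylcypromine positive control for full effect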
PostGolgi yeast = growth inhibition of a yeast mutant, post-Golgi transport screen; post-Golgi transport phenotypic cell assay; 98,000 compounds, 0.9% hits; inhibition, % at 10 µM;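 also: yeast cells grown in 1536-well plates; yeast grown about 18 h at 30C before absorbance read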
* hit, by the source's call; . = not tested or not shown. Rule as the data show it, unless noted: active = inhibition above about 30%; inactive = the rest.

SMILES	CYP2C9 activ	PostGolgi ctrl	CYP2C19 activ	CYP2C9 inh	CYP2C19 inh	PostGolgi yeast
CCOc1ccc(-c2nnc(SCC(=O)N(CC)CC)n2N)cc1	2.1*	5.0	1	-109.5	3.7	-3.9
Cc1cc(SCC(=O)N/N=C/c2ccc(O)c(O)c2)c(C)cc1Br	0.7	0.1	0.9	25.8	13.9	-0.8
COc1ccccc1NC(=O)Cc1cccs1	1.4	2.4	0.6	-41.6	37.2	-0.2
COCCn1nnnc1SCC(=O)N1CCCCC1	.	30.2*	.	.	.	1.4
CC(=O)Nc1ccc(S(=O)(=O)NC2(C(F)(F)F)NC(=O)N(C3CCCCC3)C2=O)cc1 (configuration not stated)	0.7	1.5	1.1	29.6	-9.2	-0.7
COc1ccc(C(OC(=O)c2c(C)noc2C)C(=O)NC2CCCC2)cc1 (configuration not stated)	0.2	-1.1	0.5	79.7*	50.4*	20.4
Cc1nnsc1NC(=O)OCc1ccc(C(C)(C)C)cc1	0.9	15.3	0.7	12.3	31.8	0.0
CCCCn1c(CN2CCOCC2)nc2c1c(=O)n(C)c(=O)n2C	1.2	.	1.2	-18.1	-17.3	.
CSc1[nH]c(=O)c(C(=O)O)cc1C#N	1.1	9.9	1	-7.9	3.8	6.1
CCn1nnc(-c2ccccc2NS(=O)(=O)c2ccc(C(=O)OC)cc2)n1	0.3	15.6	0	73.4*	98.4*	-2.4
COc1ccc(CNC(=O)CS(=O)Cc2nc(-c3ccccc3C)oc2C)cc1 (configuration not stated)	0.2	10.9	0.1	75.1*	91.0*	4.2
O=C(O)CCc1ccc(S(=O)(=O)N2CCOCC2)cc1	1	-1.7	1	4.0	3.6	1.3
Cn1c(=O)[nH]c(=O)c2c1nc(SCCN1CCOCC1)n2CCCc1ccccc1	0.3	-2.3	0.8	67.1*	22.9	-2.2
CCC(=O)Nc1ccc(NC(=O)CN2CCCC(C)C2)c(Cl)c1 (configuration not stated)	0.9	-2.6	1	5.5	3.3	-9.0
CCOc1cc(CNCc2ccccn2)ccc1OCC(=O)NC1CCCCC1	0.7	3.9	0.5	25.4	48.2	0.3
CCOC(=O)C1CCCN(c2ncnc3c2oc2ccccc23)C1 (configuration not stated)	0.5	32.7*	0.3	46.2	69.0*	2.6
Cc1nc2n(n1)C(c1ccccc1)C1=C(CC(c3ccco3)CC1=O)N2 (configuration not stated)	1	4.3	1	-0.4	-4.6	11.8
O=C(Nc1ccccc1C(=O)N1CCOCC1)C1CCCO1 (configuration not stated)	1.2	5.7	1.1	-15.7	-6.8	7.4
O=c1c2ccccc2nc2n1CCN2Cc1ccc(Cl)cc1	0.3	24.5	0.3	66.9*	74.3*	3.3
CCOC(=O)C1CCCN(c2c(NCCCN(CC)c3cccc(C)c3)c(=O)c2=O)C1 (configuration not stated)	0.7	-1.5	0.5	29.8	48.1	-0.3
O=S(=O)(NC1CCN(Cc2ccccc2)CC1)c1cccc(S(=O)(=O)N2CCOCC2)c1	0.7	14.2	0.5	30.8	53.8*	1.0
COCCCNC(=O)c1ccccc1NS(=O)(=O)c1ccc(C)cc1	0.7	19.5	0.3	31.8	73.9*	-5.7
CCOC(=O)/C=C1\SCC(=O)N1CC(=O)NC12CC3CC(CC(C3)C1)C2	0.9	2.3	0.8	13.0	18.8	12.7
Cc1[nH]c(=O)[nH]c(=O)c1S(=O)(=O)N(C)Cc1ccccc1	0.9	13.0	1	7.0	-0.2	-1.1
CCn1cc(C(=O)NCCCN2CC(C)CC(C)C2)c(=O)c2cc(S(=O)(=O)N(C)C)ccc21 (configuration not stated)	1.1	-6.4	0.8	-5.6	17.7	1.3
CC(C)CCNC(=O)CN(Cc1ccc2c(c1)OCO2)C(=O)Cn1nnc(-c2cccs2)n1	0.1	7.5	0.5	91.7*	47.7	7.4
Cc1ccc(-c2cnc(NC(=O)CCC(=O)N3CCCCC3)n2C)cc1	1.3	3.5	1.1	-25.0	-7.6	0.8
O=C1OC(OC2CCCCC2)(c2ccccc2)c2ccccc21 (configuration not stated)	0.7	38.8*	0.9	26.0	8.8	6.1
Cc1nc(NCCN2CCOCC2)c2oc3ccccc3c2n1	1.1	1.0	1	-8.3	3.1	-12.6
CC(=O)N1CCc2cc(S(=O)(=O)NC(CC(C)C)C(=O)N3CCn4c3nc3ccccc34)ccc21 (configuration not stated)	0.4	8.8	0.5	56.7*	50.7*	2.9

Bioassay records: PubChem BioAssay, several laboratories
